{"source": "PubChem BioAssay (Tox21)", "note": "Unmarked numbers belong to inactive results. Activity calls are given as the source filed them. Calls come from the whole dose curve; as a rule, active = well fitted curve in the direction sought with a large enough effect in the repeat runs; inconclusive = weak or mixed curves; inactive = flat fitted curve, though single readings scatter. % is set by controls: 0 for no effect and ±100 for the full control effect."}
{"experiment": "qHTS assay to test for compound auto fluorescence at 460 nm (blue) in HEK293 cell free culture (AID 720681)", "settings": "cell-free medium, autofluorescence 405/460 nm (blue); series mostly up to 91.3 µM; fluorescence, % of fluorescent control: at the top concentration", "source_text": "U.S. Tox21 Program National Center for Advancing Translational Sciences [NCATS] NIH Chemical Genomics Center [NCGC] U.S. Environmental Protection Agency [EPA] National Institutes of Environmental Health Sciences [NIEHS] National Toxicology Program [NTP] U.S. Food and Drug Administration [FDA] Tox21 Assay Overview: Compound auto fluorescence often interferes with screening of the compound library against various biological targets and signaling pathways. Some of these compounds may have fluorophoric properties. Such properties may interfere with the assay outputs resulting in false positives and/or negatives. To decrease such complications and ensure the compound activities are relevant in terms of biological response, the Tox21 10K compound library was screened for auto fluorescence. From the fluorophores used as reporter signals in our screening assays, the auto fluorescence equivalencies of compounds against three fluorophores have been evaluated: Triamterene, Fluorescein and Rose Bengal sodium for blue, green and red fluorescence, respectively. The fluorescence intensities were measured using Excitation/Emission wavelengths at 405/460nm, 485/535nm and 540/590nm for blue, green and red labels, respectively. This assay includes the blue fluorescence data.\nTox21 Assay Protocol Summary: 5 uL of culture medium (DMEM containing 10% FBS) per well was dispensed into black wall/clear bottom 1536-well plates using a Multidrop Combi Dispenser (ThermoFisher Scientific, Waltham, MA). After 23 nL compound or DMSO vehicle was transferred into assay plate by a pintool work station (Kalypsys, San Diego, CA), fluorescence intensities in the assay plates were measured by an Envision (PerkinElmer, Shelton, CT) plate reader using three labels for measuring blue, green and red fluorescence at […] 460, 535 and 590nm respectively."}
{"smiles": "CCCCNP(N)(N)=S", "fluorescence, % of fluorescent control": "-0.0573%"}
{"smiles": "O=Cc1ccc2c(c1)OCO2", "fluorescence, % of fluorescent control": "-0.0766%"}
{"smiles": "CCN(C)N=O", "fluorescence, % of fluorescent control": "-0.0251%"}
{"smiles": "C=CC[C@]1(O)CC[C@H]2[C@@H]3CCC4=CC(=O)CCC4=C3C=C[C@@]21C", "fluorescence, % of fluorescent control": "8.1% [at 46 µM]"}
{"smiles": "COC(=O)C(C)N(C(=O)Cc1ccccc1)c1c(C)cccc1C", "note": "(stereo not given)", "fluorescence, % of fluorescent control": "0.0085%"}
{"smiles": "CCCCN(N=O)C(=N)N[N+](=O)[O-]", "fluorescence, % of fluorescent control": "0.132% [at 95.7 µM]"}
{"smiles": "Cc1ccc2ccccc2c1", "fluorescence, % of fluorescent control": "0.165%"}
{"smiles": "O=C1C(Cl)C(CCl)CN1c1cccc(C(F)(F)F)c1", "note": "(stereo not given)", "fluorescence, % of fluorescent control": "-0.17%"}
{"smiles": "CC(=O)C(C)(C)C", "fluorescence, % of fluorescent control": "-0.244% [at 95.7 µM]"}
{"smiles": "c1cc2ccc3cccc4ccc(c1)c2c34", "fluorescence, % of fluorescent control": "6.7% [at 95.7 µM]"}
{"smiles": "CCCN(CC1CC1)c1c([N+](=O)[O-])cc(C(F)(F)F)cc1[N+](=O)[O-]", "fluorescence, % of fluorescent control": "-0.0319%"}
{"smiles": "C=CC(=O)NCNC(=O)C=C", "fluorescence, % of fluorescent control": "-0.12%"}
{"smiles": "CC(c1ccc(O)cc1)(c1ccc(O)cc1)c1ccc(O)cc1", "fluorescence, % of fluorescent control": "-0.054%"}
{"smiles": "CCCCCCC#N", "fluorescence, % of fluorescent control": "0.155%"}
{"smiles": "CC(=O)CCC(C)=O", "fluorescence, % of fluorescent control": "-0.346% [at 95.7 µM]"}
{"smiles": "S=C=NCc1ccccc1", "fluorescence, % of fluorescent control": "0.0437%"}
{"smiles": "CCOP(=O)(OCC)SCCSCC", "fluorescence, % of fluorescent control": "0.223%"}
{"smiles": "CC/C(=N\\OC/C=C/Cl)C1=C(O)CC(C2CCOCC2)CC1=O", "note": "(stereo not given)", "fluorescence, % of fluorescent control": "0.0762%"}
{"smiles": "CCCCC(O)(Cn1cncn1)c1ccc(Cl)cc1Cl", "note": "(stereo not given)", "fluorescence, % of fluorescent control": "-0.229%"}
{"smiles": "Nc1nc(=S)[nH][nH]1", "fluorescence, % of fluorescent control": "-0.201%"}
{"smiles": "O=C(NCc1cccnc1)Nc1ccc([N+](=O)[O-])cc1", "fluorescence, % of fluorescent control": "-0.0526%"}
{"smiles": "CCCCCCCCCCOC(=O)c1ccccc1C(=O)OCCCCCCCCCC", "fluorescence, % of fluorescent control": "-0.0105%"}
{"smiles": "NNC(=O)c1cccnc1", "fluorescence, % of fluorescent control": "0.564%"}
{"smiles": "C(=NC1CCCCC1)=NC1CCCCC1", "outcome": "inactive"}
{"smiles": "O=[N+]([O-])c1cc(C(F)(F)F)cc([N+](=O)[O-])c1Cl", "fluorescence, % of fluorescent control": "-0.764%"}
{"smiles": "CC(C)N(CCC(C(N)=O)(c1ccccc1)c1ccccn1)C(C)C", "note": "(stereo not given)", "fluorescence, % of fluorescent control": "0.156% [at 46 µM]"}
{"smiles": "O=C=Nc1ccc(Cl)cc1", "fluorescence, % of fluorescent control": "-0.166%"}
{"smiles": "CC(=O)[C@H]1CC[C@H]2[C@@H]3CC[C@H]4C[C@](C)(O)CC[C@]4(C)[C@H]3CC[C@]12C", "fluorescence, % of fluorescent control": "-0.0618% [at 46 µM]"}
{"smiles": "NS(=O)(=O)C(F)(F)C(F)(F)C(F)(F)C(F)(F)C(F)(F)C(F)(F)C(F)(F)C(F)(F)F", "fluorescence, % of fluorescent control": "0.0222%"}
{"smiles": "CC(C)O.CC(C)O.OCCN(CCO)CCO.OCCN(CCO)CCO.[Ti]", "fluorescence, % of fluorescent control": "-0.166%"}
{"smiles": "O=C(O)C(F)(F)C(F)(F)C(F)(F)C(F)(F)C(F)(F)C(F)(F)C(F)(F)C(F)(F)C(F)(F)F", "fluorescence, % of fluorescent control": "0.338%"}
{"smiles": "C=C(C#N)CCC#N", "fluorescence, % of fluorescent control": "-0.0035%"}
{"smiles": "CS/C(C)=N/OC(=O)N(C)SN(C)C(=O)O/N=C(\\C)SC", "fluorescence, % of fluorescent control": "0.0062%"}
{"smiles": "CCOP(=S)(OCC)Oc1nc(Cl)c(Cl)cc1Cl", "outcome": "inactive"}
{"smiles": "O=NN1CCNCC1", "fluorescence, % of fluorescent control": "0.0368% [at 95.7 µM]"}
{"smiles": "CCOc1ccc(C(C)(C)COCc2cccc(Oc3ccccc3)c2)cc1", "fluorescence, % of fluorescent control": "0.0129%"}
{"smiles": "NCCCNCCCN", "fluorescence, % of fluorescent control": "0.0151% [at 95.7 µM]"}
{"smiles": "C=CCOC(C)=O", "fluorescence, % of fluorescent control": "-0.0597%"}
{"smiles": "CC(O)(CS(=O)(=O)c1ccc(F)cc1)C(=O)Nc1ccc(C#N)c(C(F)(F)F)c1", "note": "(stereo not given)", "outcome": "inactive"}
{"smiles": "CC1(C)[C@H](C=C(Cl)Cl)[C@@H]1C(=O)O[C@@H](C#N)c1cccc(Oc2ccccc2)c1", "fluorescence, % of fluorescent control": "0.007%"}
